Experiments:
Settings in all cases: concentration: 1 μM, replicates: in singlicate; n = 1
[1] = test system: CAMKK1
[2] = test system: CAMKK2
[3] = test system: CASK
[4] = test system: T1, CDC2L1
T1 construct: gene CDK11B

[5] = test system: CDC2L2
[6] = test system: T2, CDC2L5
T2 construct: gene CDK13

[7] = test system: T3, CDK11
T3 construct: gene CDK19

[8] = test system: CDK2
[9] = test system: CDK3
[10] = test system: CDK4-cyclinD1
[11] = test system: CDK4-cyclinD3
[12] = test system: CDK4
[13] = test system: CDK5
[14] = test system: CDK7
[15] = test system: CDK8
[16] = test system: CDK9
[17] = test system: CDKL1
[18] = test system: CDKL2
[19] = test system: CDKL3
[20] = test system: CDKL5
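Also: KINOMEscan kinase panel screen.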

Structure (SMILES)	%Inh [1] [%]	%Inh [2] [%]	%Inh [3] [%]	%Inh [4] [%]	%Inh [5] [%]	%Inh [6] [%]	%Inh [7] [%]	%Inh [8] [%]	%Inh [9] [%]	%Inh [10] [%]	%Inh [11] [%]	%Inh [12] [%]	%Inh [13] [%]	%Inh [14] [%]	%Inh [15] [%]	%Inh [16] [%]	%Inh [17] [%]	%Inh [18] [%]	%Inh [19] [%]	%Inh [20] [%]
O=c1cc(N2CCOCC2)nc2n(Cc3cccc(C(F)(F)F)c3)ccn12 [GSK2297543]	3	0	9	0	18	0	3	0	0	0	7	12	0	0	16	0	0	20	0	0
CC(C)Oc1ccc2c(-c3ccnc(Nc4ccc(N5CCN(C)CC5)cc4)n3)cnn2n1 [GW696155]	40	44	23	63	51	0	19	0	17	94.4	97.8	58	0	99.8	8	21	34	99.6	92	43
COc1cc(Nc2nccc(N3CCC(NC(=O)c4cccc(NC(C)=O)c4)C3)n2)cc(OC)c1OC (centres unmarked) [GSK1379754]	0	11	1	0	2	0	20	2	0	0	0	12	0	9	33	0	0	22	0	4
CN(C(=O)c1ccc(-c2cc(-c3c[nH]nc3-c3ccccn3)ccn2)cc1)C1CCOCC1 [GW810083]	12	25	0	0	0	11	52	0	0	31	0	15	0	9	45	0	21	0	47	0
Cc1c2ccc(N(C)c3ccnc(Nc4cccc(S(N)(=O)=O)c4)n3)cc2nn1Cc1ccccc1.Cl.Cl [GW787226]	0	0	9	66	76	0	9	0	3	0	0	2	0	3	0	3	0	39	10	0
O=C(c1ccc(-c2cc(-c3c[nH]nc3-c3ccccn3)ccn2)cc1)N1CCOCC1 [GW812171]	0	0	4	0	2	11	0	0	0	0	0	1	0	17	7	0	25	8	0	0
Cn1cc(-c2ccc3c(c2)CCN3C(=O)Cc2ccccc2Cl)c2c(N)ncnc21 [GSK2608885]	25	28	0	0	14	0	0	0	0	0	0	22	0	1	7	0	0	17	0	10
Cn1ccc2ncnc(Oc3ccc(NC(=O)Nc4ccncc4)c(Cl)c3)c21	0	2	0	0	0	25	0	0	0	0	0	0	0	0	0	0	0	0	0	49
NS(=O)(=O)c1cccc(-c2ccc3nccc(-c4cccc(S(N)(=O)=O)c4)c3c2)c1 [GW867253]	13	19	30	0	0	0	13	0	22	0	0	19	0	4	36	0	27	16	20	5
CN1c2ccc(NCc3ccc(F)cc3)cc2-c2c(cnn2C)S1(=O)=O	0	0	26	0	0	27	0	25	0	21	0	0	6	0	62	15	20	19	0	0
